Experiment [1] can be described thus: Quantitative High-Throughput drug screen in 47 multiple myeloma cell lines against the NCATS MIPE library collection: H1112_PLB cell viability assay (AID 1918967; also: nearly all actives have a fitted effect of over 30% in size; also: potency is read from the fitted curve at half-maximal effect). The essentials:
(§1)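 Primary qHTS used for cherry-picking: cells at 500/well, library compounds for 48 h (37C, 5% CO2), luminescent ATP assay.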

Experiment [2] is described as follows: Quantitative High-Throughput drug screen in 47 multiple myeloma cell lines against the NCATS MIPE library collection: KMS12BM_JCRB cell viability assay (AID 1918971). Also: nearly all actives have a fitted effect of over 35% in size. Also: potency is read from the fitted curve at half-maximal effect. The essentials: (§2)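 qHTS of the MIPE 4.0 collection: 500 myeloma cells/well, 48 h drug exposure at 37C in 5% CO2, then CellTiter-Glo for 5 min at room temperature before luminescence reading.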

A short description of experiment [3]: Quantitative High-Throughput drug screen in 47 multiple myeloma cell lines against the NCATS MIPE library collection: KMS12PE_JCRB cell viability assay (AID 1918972). Also: nearly all actives have a fitted effect of over 30% in size. Also: potency is read from the fitted curve at half-maximal effect. The essentials: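 CellTiter-Glo ATP luminescence gave viability after 48 h compound treatment at 37C of 500 multiple myeloma cells per well. Normalisation used DMSO-only wells as 100% and media-only wells as 0% viability; primary qHTS of approved and investigational drugs.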

A short description of experiment [4]: Quantitative High-Throughput drug screen in 47 multiple myeloma cell lines against the NCATS MIPE library collection: KMS26_JCRB cell viability assay (AID 1918975). Also: nearly all actives have a fitted effect of over 45% in size. Also: potency is read from the fitted curve at half-maximal effect. The essentials:
as §2

Experiment [5] is described as follows: Quantitative High-Throughput drug screen in 47 multiple myeloma cell lines against the NCATS MIPE library collection: MOLP8_DSMZ cell viability assay (AID 1918977). Also: nearly all actives have a fitted effect of over 45% in size. Summed up:
(§3)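 ATP-based CellTiter-Glo luminescence after 48 h drug exposure (37 °C, 5% CO2) of 500 myeloma cells per well. DMSO-only wells set 100% viability, media-only wells 0%; MIPE 4.0 library added by pin tool.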

The nature of experiment [6]: Quantitative High-Throughput drug screen in 47 multiple myeloma cell lines against the NCATS MIPE library collection: NCIH929_DSMZ cell viability assay (AID 1918978). Also: nearly all actives have a fitted effect of over 35% in size. Also: potency is read from the fitted curve at half-maximal effect. The essentials: as §3
A short description of experiment [7]: Quantitative High-Throughput drug screen in 47 multiple myeloma cell lines against the NCATS MIPE library collection: MM1S_ATCC cell viability assay (AID 1918980). Also: nearly all actives have a fitted effect of over 45% in size. Also: potency is read from the fitted curve at half-maximal effect. Summed up: as §3
A short description of experiment [8]: Quantitative High-Throughput drug screen in 47 multiple myeloma cell lines against the NCATS MIPE library collection: LP1_DSMZ cell viability assay (AID 1918982). Also: nearly all actives have a fitted effect of over 35% in size. Also: potency is read from the fitted curve at half-maximal effect. Summed up:
as §3

Experiment [9] in a line: Quantitative High-Throughput drug screen in 47 multiple myeloma cell lines against the NCATS MIPE library collection: KMS28PE_JCRB cell viability assay (AID 1918983). Also: nearly all actives have a fitted effect of over 35% in size. Also: potency is read from the fitted curve at half-maximal effect. The essentials: as §3
Experiment [10] is described as follows: Quantitative High-Throughput drug screen in 47 multiple myeloma cell lines against the NCATS MIPE library collection: KMS34_JCRB cell viability assay (AID 1918985). Also: nearly all actives have a fitted effect of over 40% in size. Also: potency is read from the fitted curve at half-maximal effect. The essentials: as §3
Experiment [11] can be described thus: Quantitative High-Throughput drug screen in 47 multiple myeloma cell lines against the NCATS MIPE library collection: MMM1_PLB cell viability assay (AID 1918976). Also: nearly all actives have a fitted effect of over 35% in size. Also: potency is read from the fitted curve at half-maximal effect. The essentials:
as §3

Experiment [12] can be described thus: Quantitative High-Throughput drug screen in 47 multiple myeloma cell lines against the NCATS MIPE library collection: MM1R_ATCC cell viability assay (AID 1918981). Also: nearly all actives have a fitted effect of over 35% in size. Also: potency is read from the fitted curve at half-maximal effect. Summed up:
as §3

The nature of experiment [13]: Quantitative High-Throughput drug screen in 47 multiple myeloma cell lines against the NCATS MIPE library collection: L363_DSMZ cell viability assay (AID 1918984). Also: nearly all actives have a fitted effect of over 40% in size. Also: potency is read from the fitted curve at half-maximal effect. The essentials: as §3
Experiment [14] can be described thus: Quantitative High-Throughput drug screen in 47 multiple myeloma cell lines against the NCATS MIPE library collection: KMS27_JCRB cell viability assay (AID 1918970). Also: nearly all actives have a fitted effect of over 30% in size. Also: potency is read from the fitted curve at half-maximal effect. The essentials:
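KMS27_JCRB myeloma cells, 500 per well, exposed 48 h at 37 C, 5% CO2 to MIPE 4.0 compounds. Viability from ATP by CellTiter-Glo luminescence, normalized to DMSO (100%) and medium-only (0%) wells.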

Experiment [15] can be described thus: Quantitative High-Throughput drug screen in 47 multiple myeloma cell lines against the NCATS MIPE library collection: OCIMY1_PLB cell viability assay (AID 1918979). Also: nearly all actives have a fitted effect of over 35% in size. Also: potency is read from the fitted curve at half-maximal effect. Summed up: as §3
A short description of experiment [16]: Quantitative High-Throughput drug screen in 47 multiple myeloma cell lines against the NCATS MIPE library collection: KMS21BM_JCRB cell viability assay (AID 1918974). Also: potency is read from the fitted curve at half-maximal effect. As to conditions: ATP luminescence, 48 h; viability: at 45.8 µM (top of the series) unless noted. The essentials: as §1
A short description of experiment [17]: Quantitative High-Throughput drug screen in 47 multiple myeloma cell lines against the NCATS MIPE library collection: KMS20_JCRB cell viability assay (AID 1918973). Also: nearly all actives have a fitted effect of over 45% in size. Also: potency is read from the fitted curve at half-maximal effect. Summed up: as §1
A short description of experiment [18]: Quantitative High-Throughput drug screen in 47 multiple myeloma cell lines against the NCATS MIPE library collection: Karpas25_ECACC cell viability assay (AID 1918968; also: nearly all actives have a fitted effect of over 35% in size; also: potency is read from the fitted curve at half-maximal effect). Summed up:
as §1

Molecules are shown by their SMILES. Results filed as inconclusive are left out. Calls of active or inactive are those of the source. Calls follow the shape of the dose curve; as a rule, active = well fitted curve in the direction sought with a large enough effect; inconclusive = small, poorly fitted or top-dose-only effect, or another doubt; inactive = no such curve, though single readings can be large; an effect the other way counts as inactive or inconclusive.

On to `CCCc1cc(=O)[nH]c(=S)[nH]1`, for which the Potency entry in experiment [1], in [2], in experiment [3], in [4], in [5] and in experiment [6] was “inactive” throughout. The Potency entry in experiment [8], in experiment [9] and in experiment [10] was “inactive” in each case. The Potency in [7] was 2.64 µM (active).
As to `CC(=O)N1CCN(c2ccc(OC[C@H]3CO[C@](Cn4ccnc4)(c4ccc(Cl)cc4Cl)O3)cc2)CC1`, the Potency in experiment [1] is 8.33 µM (active); in experiment [3], 5.26 µM (active); in [11] it was 23.5 µM (active); in experiment [6], 9.35 µM (active); in experiment [12] it was 11.8 µM (active); in experiment [9], 6.62 µM (active). Besides, the Potency in experiment [10] is 13.2 µM (active). The Potency entry in experiment [13] is “inactive”.
For the compound `CN(C)[C@@H](CCOc1cccc2ccccc12)c1ccccc1`, the Potency in [1] was 18.7 µM (active); in experiment [11] it was 20.9 µM (active); in experiment [6] it was 20.9 µM (active); in experiment [7], 23.5 µM (active); in [9], 20.9 µM (active); in [10], 20.9 µM (active). The Potency result in experiment [14] and in experiment [15] was “inactive” each time.
In the case of `Cn1c(NCCN(CCO)CCCc2ccc([N+](=O)[O-])cc2)cc(=O)n(C)c1=O`, the Potency entry in experiment [1], in experiment [4], in [15] and in experiment [10] was “inactive” each time. Also, the Potency was 26.4 µM (active) in experiment [14], 20.9 µM (active) in [3], 10.5 µM (active) in [16] and 23.5 µM (active) in experiment [7].
`O=C(O)c1cccnc1Nc1cccc(C(F)(F)F)c1`: the Potency entry in experiment [1], in experiment [14], in [3], in [17], in experiment [6] and in experiment [15] was “inactive” throughout. The Potency entry in [7], in experiment [12], in [8], in experiment [9] and in [10] was “inactive” in each case.
Turning to `C=CCc1cc(OC)c(O)c(C(=O)NCCO)c1`, the Potency entry in experiment [1], in experiment [18], in experiment [3], in experiment [4], in [6] and in [15] was “inactive” throughout. Also, the Potency entry in [7], in [12], in experiment [8], in experiment [9] and in [10] was “inactive” throughout.
On to `Nc1ncn([C@H]2C[C@H](O)[C@@H](CO)O2)c(=O)n1`, for which the Potency in [18] is 4.69 µM (active); in [7], 0.418 µM (active). For the same compound, the Potency result in experiment [4], in [5], in experiment [15], in experiment [12], in experiment [8] and in experiment [9] was “inactive” in each case.
`CN(C)C(=O)COC(=O)Cc1ccc(OC(=O)c2ccc(N=C(N)N)cc2)cc1`: the values for the Potency in experiment [1], in experiment [7] and in experiment [13] were 14.8 µM (active), 11.8 µM (active) and 5.26 µM (active), respectively. In addition, the Potency result in [5], in [15], in experiment [8] and in [9] was “inactive” throughout.
On to `Cc1cccc(C)c1OCC(=O)N[C@@H](Cc1ccccc1)[C@@H](O)C[C@H](Cc1ccccc1)NC(=O)[C@H](C(C)C)N1CCCNC1=O`, for which the Potency is 16.6 µM (active) in [1]; 6.62 µM (active) in [3]; 18.7 µM (active) in experiment [4]; 16.6 µM (active) in experiment [11]; 20.9 µM (active) in experiment [7]; 20.9 µM (active) in [9].
In the case of `O=C(O)c1cc(=O)c2c(OCC(O)COc3cccc4oc(C(=O)O)cc(=O)c34)cccc2o1`, the Potency result in experiment [1], in experiment [18], in experiment [6], in [12], in experiment [8] and in [9] was “inactive” in each case.
For the compound `CC(=O)O[C@H]1C(=O)[C@@]2(C)C([C@H](OC(=O)c3ccccc3)[C@]3(O)C[C@H](OC(=O)[C@H](O)[C@@H](NC(=O)c4ccccc4)c4ccccc4)C(C)=C1C3(C)C)[C@]1(OC(C)=O)CO[C@@H]1C[C@@H]2O` (stereo partly drawn), the Potency entry in experiment [18], in experiment [2], in experiment [4], in experiment [5], in experiment [6] and in [7] was “inactive” each time. For the same compound, the Potency result in experiment [12], in [8] and in [9] was “inactive” each time. The Potency in experiment [11] was 14.8 µM (active); in experiment [15], 0.0187 µM (active).
For the compound `O=C(O)CCNC(=O)c1ccc(N=Nc2ccc(O)c(C(=O)O)c2)cc1`, the Potency entry in experiment [1], in experiment [3], in experiment [6], in experiment [15], in experiment [12] and in experiment [8] was “inactive” each time. Moreover, the Potency entry in experiment [9] and in experiment [10] was “inactive” in each case. The results for the Potency in [18] and in [7] were 0.0037 µM (active) and 8.33 µM (active), respectively.
For `O=C1c2ccccc2-c2n[nH]c3cccc1c23`, the Potency result in experiment [1], in experiment [15], in [8] and in experiment [9] was “inactive” throughout. The Potency is 2.96 µM (active) in [14] and 14.8 µM (active) in experiment [7].
As for `Cc1ccc(C(=O)c2cc(O)c(O)c([N+](=O)[O-])c2)cc1`, the Potency in experiment [18] was 26.4 µM (active); in experiment [14] it was 23.5 µM (active); in experiment [3], 18.7 µM (active); in experiment [17], 20.9 µM (active); in experiment [7], 20.9 µM (active). Also, the Potency entry in experiment [15], in experiment [8], in experiment [9] and in experiment [10] was “inactive” throughout.
In the case of `Cc1cccc(-c2[nH]ncc2-c2ccc3ncccc3n2)n1`, the Potency entry in experiment [1], in [3], in [11], in [6], in [15] and in experiment [9] was “inactive” in each case. The Potency entry in [13] and in experiment [10] was “inactive” in each case. In experiment [7], the Potency is 14.8 µM (active).
`CCN(CC)CCOc1ccc(Cc2ccccc2)cc1`: the Potency entry in [1], in experiment [6] and in experiment [15] was “inactive” throughout. For the same compound, the Potency in [18] is 14.8 µM (active); in experiment [7], 23.5 µM (active); in experiment [8], 14.8 µM (active); in experiment [9], 20.9 µM (active).
In the case of `COc1c(O)cc2c(c1O)[C@@H]1O[C@H](CO)[C@@H](O)[C@H](O)[C@H]1OC2=O`, the Potency result in experiment [1], in experiment [14], in experiment [3], in experiment [17], in [4] and in [6] was “inactive” throughout. For the same compound, the Potency result in experiment [15], in [7], in experiment [12], in experiment [8] and in [9] was “inactive” in each case. The results for the Potency in [2] and in experiment [11] were 4.18 µM (active) and 2.35 µM (active), respectively.

The values above are taken from PubChem BioAssay (NCATS).
